Bioassay records from PubChem.
Vaccinia mCherry: inhibitors of vaccinia virus infection (mCherry reporter signal); Vaccinia virus mCherry reporter infection, fluorescence; Potency, µM (highest dose often 36.5 µM), for the others: top-dose activity change, negative = inhibition, most hits filed as inhibitors; 310,000 compounds, 0.63% hits; calls by dose curve; tested in A549 cells; note: nearly all actives have a fitted effect of over 35% in size
AmpC no deterg: AmpC beta-lactamase inhibition without detergent; P00811; AmpC nitrocefin hydrolysis, absorbance 480 nm, 0.0001% Triton; Potency, µM (highest dose often 57.1 µM), without a hit: at the top dose activity change, negative = inhibition, most hits filed as inhibitors; 330,000 compounds, 0.52% hits;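 note: plate controls were no compound for no effect and no enzyme for full effect; nearly all actives have a fitted effect of over 20% in size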
Target sequence (P00811 whole entry, looked up): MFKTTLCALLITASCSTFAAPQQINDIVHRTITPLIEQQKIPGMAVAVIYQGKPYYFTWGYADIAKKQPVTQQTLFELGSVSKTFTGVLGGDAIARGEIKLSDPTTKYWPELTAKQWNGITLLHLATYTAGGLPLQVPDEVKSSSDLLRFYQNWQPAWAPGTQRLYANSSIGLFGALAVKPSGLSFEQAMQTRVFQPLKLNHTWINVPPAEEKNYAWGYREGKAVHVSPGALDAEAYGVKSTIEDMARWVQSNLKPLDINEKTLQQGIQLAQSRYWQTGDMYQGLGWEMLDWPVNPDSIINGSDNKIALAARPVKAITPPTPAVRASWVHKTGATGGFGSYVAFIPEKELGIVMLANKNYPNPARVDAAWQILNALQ
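20 mM phosphate pH 7.0 + 0.01% (detergent screen) or 0.0001% Triton X-100; 5.3 nM AmpC reagent; cpd preinc 15 min RT; nitrocefin (800 uM stock) to start; A480 q20 s × 4 min; Activity was normalised to no-enzyme and no-compound control wells.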
VACV Venus inh: vaccinia inhibition (Venus reporter) | Vaccinia virus Venus reporter expression, fluorescence | Potency, µM (top dose mostly 36.5 µM), without a hit: at the highest dose activity change, negative = inhibition, usual class: inhibitors | 330,000 compounds, 0.46% hits | AID 720580; calls by dose curve; tested in A549 cells; note: nearly all actives have a fitted effect of over 30% in size
AmpC inh detg: inhibitors of E. coli AmpC beta-lactamase with detergent; P00811; AmpC hydrolysis of nitrocefin, absorbance 480 nm, 0.01% Triton; Potency, µM (highest dose often 114 µM), without a hit: at the highest dose activity change, negative = inhibition, usual class: inhibitors; 370,000 compounds, 0.041% hits;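 note: 0% = no-compound wells and -100% = no-enzyme wells; nearly all actives have a fitted effect of over 25% in size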
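AmpC (5.3 nM in the dispensed reagent) in 20 mM phosphate pH 7.0 with 0.01% (detergent screen) or 0.0001% Triton X-100 was preincubated with compounds for 15 min at room temperature. Nitrocefin was then added from an 800 uM solution, and hydrolysis was followed at 480 nm.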
Active calls of the source: *; i = inactive; ? = inconclusive; . = no result shown; [ ] = another dose, or the depositor's remark. Only some compounds are listed: those with a hit (about 1.1% of all), similar ones and a draw of the others. Unless noted, calls come from the whole dose curve; as a rule, active = well fitted curve in the direction sought with a large enough effect; inconclusive = small, poorly fitted or top-dose-only effect, or another doubt; inactive = no such curve, though single readings can be large; an effect the other way counts as inactive or inconclusive. Unless noted, % is set by controls: 0 for no effect and ±100 for the full control effect; potency is the fitted concentration of half-maximal effect.

SMILES	Vaccinia mCherry	AmpC no deterg	VACV Venus inh	AmpC inh detg
CO[C@H]1[C@H](NC(=O)c2ccncc2)c2ccccc2C12CCN(C(=O)c1ccoc1)CC2	-6%	.	6%	.
CC(C)C[C@@H](CN1CCCC1CN1C(=S)NC[C@@H]1Cc1ccc(O)cc1)N1C[C@H](Cc2ccc(O)cc2)N(CCc2ccccc2)C1=S (stereo partly drawn)	-3%	.	10µM*	.
CC(C)Cc1cc(C(=O)NCCN2CCOCC2)no1	i	0.5µM*	-7%	?
CCOc1ccc(CCN2C(=O)C(=O)N([C@@H](CC(C)C)CN3CCC[C@@H]3CN3C(=O)C(=O)NC[C@@H]3Cc3ccccc3)C[C@@H]2CC(C)C)cc1	-1%	.	13µM*	.
O=C(CCCN1C(=O)/C(=C/c2ccccc2Cl)SC1=S)NNC(=O)c1ccc(Cl)cc1	-7%	-19%	-14%	-9%
CCN(C1CCCCC1)S(=O)(=O)c1ccc(S(=O)(=O)N2CCN(CCC#N)CC2)cc1	.	6.3µM*	.	-15%
C=C1C(=O)[C@]23C[C@H]1CCC2[C@@]1(C)C(C[C@@H]3O)[C@](C)(C(=O)OC)CC[C@@H]1OC(C)=O (stereo partly drawn)	3.2µM*	.	1.8µM*	.
C=CC[C@@H](CC(=O)N(CCO)Cc1ccccc1)C(=O)N[C@H](COC(=O)[C@H](CC=C)CC(=O)OC(C)(C)C)Cc1c[nH]c2ccccc12	?	181%	-24%	.
O=C1c2ccccc2C(=O)N1OS(=O)(=O)c1ccccc1	.	-22%	.	45µM*
N#CCC(=O)c1ccccc1Oc1ccc(Cl)cc1	.	4µM*	.	?
O=C(CCCCC(=O)NN=Cc1ccccc1O)NN=Cc1ccccc1O	3.2µM*	.	-13%	.
Cc1ccc(C2=NN(S(=O)(=O)c3ccccc3)C(c3ccco3)C2)cc1 (stereo not drawn)	.	-33%	.	10%
NC(=O)c1cn(C2OC(CO)C(O)C2O)c2ncnc(N)c12 (stereo not drawn)	0.32µM*	-6%	0.32µM*	1%
COc1cc(=O)n2c(c1C(=O)NCc1ccco1)CCN(Cc1cccc(Cl)c1)CC2	-11%	.	-4%	.
CC(=O)c1ccc(-c2cc(F)cc3c2OC(CNC(=O)Cc2cn4ccsc4n2)C3)s1 (stereo not drawn)	-14%	.	3%	.
COC(=O)[C@@H]1CCCN1C(=O)c1c(OC)cc(=O)n2c1CCN(Cc1cc(OC)ccc1F)CC2	-6%	.	-1%	.
CC1C(=O)O[C@@H]2C[C@@H](C)[C@@H]3CCC(=O)[C@@]3(C)[C@@H](O)[C@H]12 (stereo partly drawn)	i	-1%	1%	4%
CCN(Cc1ccccc1)S(=O)(=O)c1ccc(C(=O)N(CCCN(C)C)c2nc3c(C)c(C)ccc3s2)cc1	11µM*	186%	?	0%
O=C(c1cc(-c2ccc(Cl)cc2)n[nH]1)N1CCN(S(=O)(=O)c2ccc(Br)s2)CC1	11µM*	.	?	1%
CC1=NN(c2ccc(C)cc2)C(=O)/C1=C/c1ccc(-c2cc([N+](=O)[O-])ccc2O)o1	.	16µM*	.	-11%
C=CCNc1ncnc2c1[nH]c1ccc(C)cc12	?	13µM*	?	?
COc1ccccc1NC(=O)c1cc(Sc2nncn2C)nc2ccccc12	.	-9%	11µM*	0%
Cc1ccc(NC2=C/C(=N/S(=O)(=O)c3cccs3)c3ccccc3C2=O)cc1C	i	-21%	-12%	2%
COC(=O)c1ccc(CN2CCC3(CCC(CNC(=O)c4ccccc4)O3)CC2)cc1 (stereo not drawn)	-12%	.	2%	.
O=C(NN1C(=O)/C(=C/C=C/c2ccco2)SC1=S)c1ccccc1O	-1%	16µM*	15%	4%
SMILES	Vaccinia mCherry	AmpC no deterg	VACV Venus inh	AmpC inh detg
COc1ccc(OC)c(C(=O)Nc2c(O)ccc3ccccc23)c1	13µM*	.	?	.
C[n+]1ccnc2cc(Cl)ccc21	11µM*	.	2.2µM*	.
C=C(CCC(=O)c1ccccc1)C(=O)c1ccccc1	-17%	-22%	?	-20%
COc1cccc(N2CCN(c3ncnc4c3[nH]c3ccccc34)CC2C)c1 (stereo not drawn)	.	-14%	.	0%
O=C(NCc1ccco1)/C(=C/c1ccc(C(F)(F)F)cc1)c1nc2ccccc2[nH]1	.	18µM*	.	-4%
CC(C)CNC(=O)c1cn(C2CCN(Cc3nc4ccccc4s3)CC2)nn1	i	.	0%	.
O=C(N/N=C/C=C/c1ccccc1[N+](=O)[O-])c1cccs1	-2%	-28%	-17%	-2%
Cn1c(=O)c(-c2ccccc2)nn2c3ccccc3nc12	1%	-38%	-2%	?
Cc1cc(=O)c(C(=O)NCCCc2ccncc2)c2n1-c1ccccc1SC(c1cccs1)C2 (stereo not drawn)	-6%	.	-4%	.
Oc1c(C(Nc2cccc(C(F)(F)F)c2)c2ccncc2)ccc2cccnc12 (stereo not drawn)	?	-38%	?	8%
C/C=C(\C)C(=O)NCCN1Cc2ccccc2OC(c2ccccc2OC)C1 (stereo not drawn)	-21%	.	-7%	.
C/C(=N\NC(=O)c1cc(-c2cccc([N+](=O)[O-])c2)n[nH]1)c1ccccc1O	10µM*	-26%	?	?
COc1ccccc1-c1cc2c(c(OC)c1)OCCN(CCC(C)c1ccc(C)o1)C2 (stereo not drawn)	i	.	3%	.
CNC(=O)[C@@H]1C[C@H](Sc2nc3ccccc3[nH]2)CN1Cc1ccccc1C(F)(F)F	-25%	.	-22%	.
CCN1CCN(c2cc(C)c3cc(NC(=O)/C=C/c4cccc(Cl)c4)ccc3n2)CC1	11µM*	.	?	10%
COc1ccccc1CNC(=O)c1c(N)n(CCCN2CCOCC2)c2nc3ccccc3nc12	13µM*	236%	?	2%
CC(=O)Nc1cc(C(=O)N2CCN(c3ccccc3)CC2C)cc2ncn(CCc3ccccn3)c12 (stereo not drawn)	2%	.	9%	.
Cc1cccc(NC(=O)CCC(=O)N/N=C/c2ccc(O)cc2O)c1	6.3µM*	-28%	-9%	-13%
COCc1c(C(=O)N2CCN(C3CCCC3)CC2)cnn1-c1ncc2c(n1)-c1ccccc1CCC2	-22%	.	-1%	.
Cc1cccnc1-c1cccc2c1OC(CNC(=O)Cn1cncn1)C2 (stereo not drawn)	-12%	.	-6%	.
NS(=O)(=O)c1cccc(NC(=O)COC(=O)Cc2ccc(S(=O)(=O)N3CCCCC3)s2)c1	.	32µM*	.	-5%
COC(=O)c1cn([C@@H]2C[C@@H](C(=O)Nc3cccc(SC)c3)N(C3CCCC3)C2)nn1	-7%	.	-1%	.
COCCCNC(=O)N1CCN(c2nnc(C)c3c(C)n(-c4ccc(Cl)cc4)nc23)CC1	8.9µM*	.	?	19%
C#CCn1c(S(=O)(=O)Cc2ccc(C)cc2)nc(-c2ccccc2)c1-c1ccccc1	-26%	-30%	-2%	-9%
Cc1nc(N/N=C\c2ccc3c(c2)OCO3)sc1C	16µM*	-27%	?	?
O=C1C=C(NCc2ccccc2)c2ccccc2C1=O	?	-42%	11µM*	-2%
